The source made the active and inactive calls. How the calls were made is not given here.
Key:
[1] = target: Muscarinic acetylcholine receptor M1 (Rattus norvegicus) (UniProt P08482); test: M5 positive allosteric modulators, analog testing, SAR follow-up, CHO cells, calcium, ACh EC10, single 30 µM (AID 2665); details: rat M1 potentiation, CHO calcium; at 30 µM; stronger effect = higher value;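 further: 100% = response to a maximal acetylcholine concentration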
[2] = target: Muscarinic acetylcholine receptor M5 (Homo sapiens) (UniProt P08912); test: as above; details: CHO hM5 calcium flux, ACh EC10 potentiation; at 30 µM; stronger effect = higher value
Chain of Muscarinic acetylcholine receptor M5 (Homo sapiens) (P08912 whole entry, looked up): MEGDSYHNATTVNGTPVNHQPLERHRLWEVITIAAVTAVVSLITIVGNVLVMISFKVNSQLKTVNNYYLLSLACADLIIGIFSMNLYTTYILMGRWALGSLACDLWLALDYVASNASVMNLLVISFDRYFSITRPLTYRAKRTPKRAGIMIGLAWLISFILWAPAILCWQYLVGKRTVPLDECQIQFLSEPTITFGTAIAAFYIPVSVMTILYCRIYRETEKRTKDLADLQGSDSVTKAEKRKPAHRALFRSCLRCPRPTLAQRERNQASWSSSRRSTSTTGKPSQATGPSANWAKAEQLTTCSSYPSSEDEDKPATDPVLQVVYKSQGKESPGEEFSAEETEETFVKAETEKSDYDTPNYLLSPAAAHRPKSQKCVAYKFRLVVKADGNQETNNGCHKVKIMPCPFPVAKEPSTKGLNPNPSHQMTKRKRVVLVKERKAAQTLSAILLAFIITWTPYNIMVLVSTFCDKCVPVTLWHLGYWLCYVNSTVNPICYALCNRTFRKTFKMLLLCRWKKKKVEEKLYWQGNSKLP

O=C1C(=O)N(Cc2ccc(Br)cc2)c2ccc(Cl)cc21
% ACh max response [1]: 26.1% | % ACh max response [2]: 32% (inactive)

COc1cccc(CN2C(=O)C(=O)c3c(Cl)ccc(Cl)c32)c1
% ACh max response [1]: 13.3% | % ACh max response [2]: 35.1% (inactive)

COc1ccc(CN2C(=O)C(=O)c3cccc(Cl)c32)cc1
% ACh max response [1]: 49.4% | % ACh max response [2]: 30.3% (active)

COc1ccc(CCN2C(=O)C(=O)c3ccccc32)cc1
% ACh max response [1]: 38.6% | % ACh max response [2]: 51.7% (active)

O=C1C(=O)N(Cc2c(F)cccc2F)c2c(F)cccc21
% ACh max response [1]: 33.1% | % ACh max response [2]: 25.1% (inactive)

O=C1C(=O)N(Cc2ccccc2F)c2ccc(Cl)cc21
% ACh max response [1]: 23% | % ACh max response [2]: 36.3% (inactive)

Cc1ccccc1CN1C(=O)C(=O)c2cccc(Cl)c21
% ACh max response [1]: 32.8% | % ACh max response [2]: 32.6% (inactive)

O=C1C(=O)N(Cc2ccc(OC(F)(F)F)cc2)c2c(Cl)cccc21
% ACh max response [1]: 43.6% | % ACh max response [2]: 72.3% (active)

O=C1C(=O)N(Cc2ccccc2C(F)(F)F)c2c(Cl)cccc21
% ACh max response [1]: 31.1% | % ACh max response [2]: 14% (inactive)

COc1ccc(CN2C(=O)C(=O)c3c(Cl)ccc(Cl)c32)cc1
% ACh max response [1]: 18.6% | % ACh max response [2]: 11.7% (inactive)

O=C1C(=O)N(Cc2ccccc2Cl)c2c(F)cccc21
% ACh max response [1]: 18.5% | % ACh max response [2]: 20.3% (inactive)

COc1cccc(CN2C(=O)C(=O)c3cccc(F)c32)c1
% ACh max response [1]: 51.1% | % ACh max response [2]: 52% (active)

O=C1C(=O)N(Cc2ccc(Br)cc2)c2ccc(OC(F)(F)F)cc21
% ACh max response [1]: 13.2% | % ACh max response [2]: 47.6% (active)

O=C1C(=O)N(Cc2ccccc2F)c2ccc(OC(F)(F)F)cc21
% ACh max response [1]: 11.3% | % ACh max response [2]: 51.8% (active)

Cc1ccccc1CN1C(=O)C(=O)c2cc(F)ccc21
% ACh max response [1]: 37.7% | % ACh max response [2]: 40.8% (active)

O=C1C(=O)N(Cc2c(F)cccc2F)c2ccccc21
% ACh max response [1]: 36.6% | % ACh max response [2]: 17.4% (inactive)

O=C1C(=O)N(Cc2ccc(C(F)(F)F)cc2)c2ccc(OC(F)(F)F)cc21
% ACh max response [1]: 25.7% | % ACh max response [2]: 67.2% (active)

O=C1C(=O)N(Cc2ccc(F)cc2F)c2ccccc21
% ACh max response [1]: 44.8% | % ACh max response [2]: 40.4% (active)

O=C1C(=O)N(Cc2ccc(Br)cc2F)c2c(Cl)ccc(Cl)c21
% ACh max response [1]: 9.93% | % ACh max response [2]: 12.4% (inactive)

O=C1C(=O)N(Cc2ccccc2C(F)(F)F)c2ccc(Cl)cc21
% ACh max response [1]: 29.6% | % ACh max response [2]: 48.4% (active)

O=C1C(=O)N(Cc2ccccc2F)c2c(Cl)ccc(Cl)c21
% ACh max response [1]: 12.4% | % ACh max response [2]: 14.7% (inactive)

O=C1C(=O)N(Cc2ccccc2Cl)c2ccc(Cl)cc21
% ACh max response [1]: 21.3% | % ACh max response [2]: 44.4% (active)

O=C1C(=O)N(Cc2ccc(-c3ccsc3)cc2)c2ccc(OC(F)(F)F)cc21
% ACh max response [2]: 92.3% (active)

O=C1C(=O)N(Cc2ccc(-c3ccccc3)cc2)c2ccc(OC(F)(F)F)cc21
% ACh max response [2]: 82.7% (active)

O=C1C(=O)N(Cc2ccc(C(F)(F)F)cc2)c2ccc(Cl)cc21
% ACh max response [1]: 44.1% | % ACh max response [2]: 67.4% (active)

COc1ccc(-c2ccc(CN3C(=O)C(=O)c4cc(OC(F)(F)F)ccc43)cc2)cc1
% ACh max response [2]: 46% (active)

O=C1C(=O)N(Cc2ccc(-c3ccc(Cl)cc3)cc2)c2ccc(OC(F)(F)F)cc21
% ACh max response [2]: 45.5% (active)

Cc1cccc2c1N(Cc1c(F)cccc1F)C(=O)C2=O
% ACh max response [1]: 17.3% | % ACh max response [2]: 14.4% (inactive)

O=C1C(=O)N(Cc2ccc(-c3ccc(F)nc3)cc2)c2ccc(OC(F)(F)F)cc21
% ACh max response [2]: 78.8% (active)

O=C1C(=O)N(Cc2ccc(F)cc2F)c2c(Cl)cccc21
% ACh max response [1]: 64.6% | % ACh max response [2]: 61.6% (active)

O=C1C(=O)N(Cc2ccc(-c3ccc(Cl)nc3)cc2)c2ccccc21
% ACh max response [1]: 37.1% | % ACh max response [2]: 47.8% (active)

O=C1C(=O)N(Cc2c(F)cccc2F)c2ccc(Cl)cc21
% ACh max response [1]: 27.3% | % ACh max response [2]: 31.8% (inactive)

Cc1ccccc1CN1C(=O)C(=O)c2cc(OC(F)(F)F)ccc21
% ACh max response [1]: 26.2% | % ACh max response [2]: 60% (active)

Cc1ccc2c(c1)C(=O)C(=O)N2Cc1ccccc1Cl
% ACh max response [1]: 16.8% | % ACh max response [2]: 24.3% (inactive)

Cc1ccccc1CN1C(=O)C(=O)c2cccc(F)c21
% ACh max response [1]: 30.2% | % ACh max response [2]: 27.5% (inactive)

Cc1ccccc1CN1C(=O)C(=O)c2cc(Cl)ccc21
% ACh max response [1]: 27.6% | % ACh max response [2]: 47.3% (active)

O=C1C(=O)N(Cc2ccccc2F)c2ccccc21
% ACh max response [1]: 38.9% | % ACh max response [2]: 24.5% (active)

O=C1C(=O)N(Cc2ccc(C(F)(F)F)cc2)c2c(Cl)cccc21
% ACh max response [1]: 67% | % ACh max response [2]: 70.8% (active)

O=C1C(=O)N(Cc2ccccc2F)c2c(Cl)cccc21
% ACh max response [1]: 50.4% | % ACh max response [2]: 49.5% (active)

CCCOc1ccc(-c2ccc(CN3C(=O)C(=O)c4cc(OC(F)(F)F)ccc43)cc2)cc1
% ACh max response [2]: 31.8% (inactive)

O=C1C(=O)N(CCc2ccc(Br)cc2)c2ccccc21
% ACh max response [1]: 52.4% | % ACh max response [2]: 65% (active)
